Source: PubChem BioAssay (Tox21)
Inconclusive results are not listed. Where a call stands in place of a potency, no number is given. Activity calls are given as the source filed them. The call rests on the fitted dose curve; in most records, active means well fitted cell-killing curve with a large enough effect in the repeat runs; inconclusive means weak or mixed curves, or effect the other way; inactive means flat fitted curve, though single readings scatter. Where a SMILES comes first, the peptide text is derived from it. [ ]: non-standard residue; d: D form. pGlu = O=C1CC[C@@H](C(=O)O)N1

Experiment: qHTS RealTime-Glo MT Cell Viability Assay in HEK293 cells - 24 hour (AID 1224886); further: top concentration of the series differs between compounds; nearly all actives have a fitted effect of over 50% in size
Conditions: RealTime-Glo luminescence; series mostly up to 76.8 µM
Source text: National Center for Advancing Translational Sciences [NCATS]
NIH Chemical Genomics Center [NCGC]
U.S. Environmental Protection Agency [EPA]
National Institutes of Environmental Health Sciences [NIEHS]
National Toxicology Program [NTP]
U.S. Food and Drug Administration [FDA]
Measure of cell viability is critical in the cell-base assay. Analysis of cell viability is necessary for the characterization of cell responses to cytotoxic drugs and environmental stress. A RealTime-Glo MT Cell Viability Assay to monitor cell viability in real time of continues cell culture during 40 hours of compound treatment was used to screen Tox21 10K library compounds in Hek293 cells. The RealTime-Glo MT Cell Viability Assay is a nonlytic, homogeneous, bioluminescent method to measure cell viability in real time using a simple, plate-based method. The assay involves adding NanoLuc luciferase and a cell-permeant prosubstrate to cells in culture. Viable cells reduce the proprietary prosubstrate to generate a substrate for NanoLuc luciferase. This substrate diffuses from cells into the surrounding culture medium, where it is rapidly used by the NanoLuc Enzyme to produce a luminescent signal. The signal correlates with the number of viable cells, making the assay well suited for cytotoxicity studies.
Tox21 Assay Protocol Summary:
The mixture of Hek293 cell suspension and reagents were dispensed at 600cells/6 ul/well in 1536-well tissue culture treated black solid bottom plates using a Multidrop dispenser. After the assay plates were incubated at a 37 C/5% CO2 incubator for 5 hours, 23 nL of compounds dissolved in DMSO, positive and negative controls was transferred to the assay plate by a pintool work station. The plates were incubated at 37 C for 40 hours. The luminescence intensity were measured at 0h, 8h, 16h, 24h, 32h and 40h time points using ViewLux plate reader during compound treatment.

Row | Structure (SMILES) | Potency
1 | NO | inactive
2 | CC[N+](CC)(CC)CCOc1cccc(OCC[N+](CC)(CC)CC)c1OCC[N+](CC)(CC)CC | inactive
3 | Cc1onc(-c2c(Cl)cccc2Cl)c1C(=O)Cl | inactive
4 | C1CCC2=NCCCN2CC1 | inactive
5 | Cc1ccc(C(=O)c2ccc(CC(=O)O)n2C)cc1 | inactive
6 | CC(C)CCCO | inactive
7 | [Ca+2] | inactive
8 | CN1[C@@H]2CC[C@H]1CC(OC(=O)C(O)c1ccccc1)C2 (stereo not given in full) | inactive
9 | CC(C)COC(=O)c1ccc(N)cc1 | inactive
10 | CCO[Si](OCC)(OCC)c1ccccc1 | inactive
11 | CC(CC=O)CC(C)(C)C (stereo not given) | inactive
12 | O=[N+]([O-])c1ccc(/C=N\O)o1 | inactive
13 | O=C(O)CNC(=O)c1ccccc1 | inactive
14 | CCCCS(=O)(=O)N[C@@H](Cc1ccc(OCCCCC2CCNCC2)cc1)C(=O)O | inactive
15 | O=C(O)CCSCCC(=O)O | inactive
16 | CN1CC(=O)N/C1=N/C(=O)Nc1cccc(Cl)c1 | inactive
17 | CCN(CC#N)c1cccc(C)c1 | inactive
18 | CC(C)[C@H]1CC[C@@H](C)CC1=O | inactive
19 | CCCC(C)C(=O)OCC (stereo not given) | inactive
20 | CCCCOC(=O)CCC(C)=O | inactive

Row | Structure (SMILES) | Potency
21 | CCOC(=O)COC(=O)c1ccccc1C(=O)OCC | inactive
22 | CC(C)(C)C(=O)Oc1ccc(S(=O)(=O)Nc2ccccc2C(=O)NCC(=O)O)cc1 | inactive
23 | O=C(CO)[C@@H](O)[C@H](O)[C@H](O)CO | inactive
24 | CC(C)c1ccc2ncccc2c1 | inactive
25 | CC(N)C12CC3CC(CC(C3)C1)C2 (stereo not given) | inactive
26 | CC(C)CC(C)(N)C#N (stereo not given) | inactive
27 | CCNC(=O)[C@@H]1CCCN1C(=O)[C@H](CCCN=C(N)N)NC(=O)[C@H](CC(C)C)NC(=O)CNC(=O)[C@H](Cc1ccc(O)cc1)NC(=O)[C@H](CO)NC(=O)[C@H](Cc1c[nH]c2ccccc12)NC(=O)[C@H](Cc1cnc[nH]1)NC(=O)[C@@H]1CCC(=O)N1 ([pGlu]HWSYGLRP-NHEt) | inactive
28 | CCCC[N+](C)(CCCC)CCCC | inactive
29 | NCCCC[C@H](N[C@@H](CCc1ccccc1)C(=O)O)C(=O)N1CCC[C@H]1C(=O)O | inactive
30 | Cc1ccc(-c2ncc(Cl)cc2-c2ccc(S(C)(=O)=O)cc2)cn1 | inactive
31 | C=COC(=O)C(C)(CC)CCC(C)C (stereo not given) | inactive
32 | CCN1CCOCC1 | inactive
33 | N[C@H](C(=O)O)[C@@H](O)c1ccc(O)c(O)c1 | inactive
34 | CC(C)C(=O)OC(=O)C(C)C | inactive
35 | O=C(O)CCCC[P+](c1ccccc1)(c1ccccc1)c1ccccc1 | inactive
36 | C[C@@H]1C[C@H]2[C@@H]3C[C@H](F)C4=CC(=O)C(Cl)=C[C@]4(C)[C@@]3(F)[C@@H](O)C[C@]2(C)[C@@]1(O)C(=O)CO | inactive
37 | CCCO[Si](OCCC)(OCCC)OCCC | inactive
38 | Clc1cc(Cl)c(Cl)nc1Cl | inactive
39 | COCCOCC(OC)OC | inactive
40 | O=S(=O)(O)c1cc(O)c(O)c(S(=O)(=O)O)c1 | inactive
